In ChEMBL document CHEMBL1961873, “Compounds: GSK PKIS; Assays: Nanosyn kinase panel” (2012):

Legend:
[1] = target: Tyrosine-protein kinase CSK (Homo sapiens) (UniProt P41240); settings: at 1 µM;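 also: each value is an averaged inhibition reading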
[2] = target: T1, Discoidin domain-containing receptor 2 (Homo sapiens) (UniProt Q16832); settings: at 0.1 µM
T1 sequence (whole entry): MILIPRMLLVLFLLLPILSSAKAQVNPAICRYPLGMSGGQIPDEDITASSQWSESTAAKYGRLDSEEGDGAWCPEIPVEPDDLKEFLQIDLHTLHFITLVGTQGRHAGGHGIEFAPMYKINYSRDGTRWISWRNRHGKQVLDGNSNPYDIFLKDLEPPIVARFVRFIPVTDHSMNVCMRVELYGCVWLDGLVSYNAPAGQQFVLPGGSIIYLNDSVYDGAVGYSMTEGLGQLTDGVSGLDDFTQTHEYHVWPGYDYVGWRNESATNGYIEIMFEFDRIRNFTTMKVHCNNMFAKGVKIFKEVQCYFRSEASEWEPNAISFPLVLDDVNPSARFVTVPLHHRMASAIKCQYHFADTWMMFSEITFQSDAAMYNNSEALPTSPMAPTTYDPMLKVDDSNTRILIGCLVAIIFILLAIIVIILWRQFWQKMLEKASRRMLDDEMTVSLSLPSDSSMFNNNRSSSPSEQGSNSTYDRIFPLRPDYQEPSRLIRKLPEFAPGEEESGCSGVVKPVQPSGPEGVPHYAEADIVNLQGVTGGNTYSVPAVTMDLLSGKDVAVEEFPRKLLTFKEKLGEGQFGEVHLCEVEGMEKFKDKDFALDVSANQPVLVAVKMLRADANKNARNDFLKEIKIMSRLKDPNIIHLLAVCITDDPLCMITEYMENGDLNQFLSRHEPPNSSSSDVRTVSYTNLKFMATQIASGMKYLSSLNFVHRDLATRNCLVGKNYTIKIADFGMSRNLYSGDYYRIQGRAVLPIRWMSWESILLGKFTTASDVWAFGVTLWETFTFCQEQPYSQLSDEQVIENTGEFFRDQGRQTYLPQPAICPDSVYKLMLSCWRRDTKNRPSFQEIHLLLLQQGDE

[3] = target: T1, Discoidin domain-containing receptor 2 (Homo sapiens); settings: at 1 µM
[4] = target: Epidermal growth factor receptor (Homo sapiens) (UniProt P00533); settings: at 0.1 µM
Epidermal growth factor receptor (Homo sapiens), sequence (P00533 whole entry): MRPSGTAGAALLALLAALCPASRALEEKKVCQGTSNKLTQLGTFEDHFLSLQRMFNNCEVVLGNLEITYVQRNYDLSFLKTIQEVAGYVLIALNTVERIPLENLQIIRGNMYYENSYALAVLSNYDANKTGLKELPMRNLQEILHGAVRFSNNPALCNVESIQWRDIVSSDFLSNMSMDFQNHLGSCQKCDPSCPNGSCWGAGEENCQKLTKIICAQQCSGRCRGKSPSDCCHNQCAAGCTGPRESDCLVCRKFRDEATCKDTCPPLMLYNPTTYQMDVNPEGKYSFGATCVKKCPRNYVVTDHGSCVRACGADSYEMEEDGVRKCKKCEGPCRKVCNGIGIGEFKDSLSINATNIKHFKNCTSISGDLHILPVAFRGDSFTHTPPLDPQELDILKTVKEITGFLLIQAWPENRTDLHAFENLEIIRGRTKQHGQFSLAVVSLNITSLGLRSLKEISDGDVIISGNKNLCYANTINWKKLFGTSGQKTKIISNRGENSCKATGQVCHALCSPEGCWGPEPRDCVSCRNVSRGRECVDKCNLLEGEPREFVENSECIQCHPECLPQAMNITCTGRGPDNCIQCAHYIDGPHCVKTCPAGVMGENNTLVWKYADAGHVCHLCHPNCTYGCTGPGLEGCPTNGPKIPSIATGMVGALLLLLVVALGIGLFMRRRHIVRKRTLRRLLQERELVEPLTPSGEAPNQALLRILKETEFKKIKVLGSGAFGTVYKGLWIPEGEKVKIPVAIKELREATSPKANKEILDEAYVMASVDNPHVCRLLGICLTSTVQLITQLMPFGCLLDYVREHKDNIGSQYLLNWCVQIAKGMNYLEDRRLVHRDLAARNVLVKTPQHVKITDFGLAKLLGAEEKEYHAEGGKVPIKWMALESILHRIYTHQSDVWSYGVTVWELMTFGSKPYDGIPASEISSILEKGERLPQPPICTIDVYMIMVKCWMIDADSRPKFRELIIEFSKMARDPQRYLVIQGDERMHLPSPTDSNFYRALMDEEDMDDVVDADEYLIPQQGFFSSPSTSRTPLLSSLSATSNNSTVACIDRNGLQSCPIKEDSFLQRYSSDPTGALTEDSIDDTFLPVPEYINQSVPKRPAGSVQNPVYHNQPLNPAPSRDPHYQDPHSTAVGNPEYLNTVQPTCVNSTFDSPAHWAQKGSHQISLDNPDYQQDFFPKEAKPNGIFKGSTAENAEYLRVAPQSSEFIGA

[5] = target: Epidermal growth factor receptor (Homo sapiens) (UniProt P00533); settings: at 1 µM
[6] = test system: Epidermal growth factor receptor (Homo sapiens), P00533 [L858R]; settings: at 0.1 µM
[7] = test system: Epidermal growth factor receptor (Homo sapiens), P00533 [L858R]; settings: at 1 µM
[8] = test system: Epidermal growth factor receptor (Homo sapiens), P00533 [L861Q]; settings: at 0.1 µM
Epidermal growth factor receptor (Homo sapiens), P00533 [L861Q], sequence (P00533 whole entry L861Q): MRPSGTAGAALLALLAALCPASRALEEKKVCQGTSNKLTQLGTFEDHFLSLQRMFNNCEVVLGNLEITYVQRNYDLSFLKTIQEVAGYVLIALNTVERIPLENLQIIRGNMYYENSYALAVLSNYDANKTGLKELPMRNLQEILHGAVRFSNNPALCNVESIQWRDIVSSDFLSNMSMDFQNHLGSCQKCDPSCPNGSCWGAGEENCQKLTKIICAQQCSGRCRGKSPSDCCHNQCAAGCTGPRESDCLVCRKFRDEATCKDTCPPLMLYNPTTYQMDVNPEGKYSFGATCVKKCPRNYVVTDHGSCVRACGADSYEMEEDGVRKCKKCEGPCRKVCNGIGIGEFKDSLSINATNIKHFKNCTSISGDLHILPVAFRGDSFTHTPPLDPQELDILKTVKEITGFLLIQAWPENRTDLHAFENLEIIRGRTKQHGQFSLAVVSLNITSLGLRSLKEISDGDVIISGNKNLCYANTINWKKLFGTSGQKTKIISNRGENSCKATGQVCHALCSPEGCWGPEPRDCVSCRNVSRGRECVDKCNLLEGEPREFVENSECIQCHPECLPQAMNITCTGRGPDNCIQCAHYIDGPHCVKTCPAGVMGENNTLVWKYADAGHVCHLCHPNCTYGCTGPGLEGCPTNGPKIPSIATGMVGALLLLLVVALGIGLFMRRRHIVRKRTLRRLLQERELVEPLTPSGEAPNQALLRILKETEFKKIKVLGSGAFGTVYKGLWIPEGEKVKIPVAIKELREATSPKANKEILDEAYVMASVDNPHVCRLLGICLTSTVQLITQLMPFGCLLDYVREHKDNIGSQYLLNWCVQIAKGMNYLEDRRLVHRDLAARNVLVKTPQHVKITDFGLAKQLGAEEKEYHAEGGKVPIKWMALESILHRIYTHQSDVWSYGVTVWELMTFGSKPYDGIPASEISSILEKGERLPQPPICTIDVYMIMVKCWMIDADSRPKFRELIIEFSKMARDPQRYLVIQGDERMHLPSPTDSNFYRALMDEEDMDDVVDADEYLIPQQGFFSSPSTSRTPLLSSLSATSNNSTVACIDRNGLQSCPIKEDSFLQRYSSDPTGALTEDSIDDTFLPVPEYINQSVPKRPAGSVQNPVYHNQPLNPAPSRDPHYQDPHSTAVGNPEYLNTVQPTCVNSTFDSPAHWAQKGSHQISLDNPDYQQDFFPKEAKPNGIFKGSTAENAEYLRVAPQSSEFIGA

[9] = test system: Epidermal growth factor receptor (Homo sapiens), P00533 [L861Q]; settings: at 1 µM
[10] = test system: Epidermal growth factor receptor (Homo sapiens), P00533 [T790M]; settings: at 0.1 µM
[11] = test system: Epidermal growth factor receptor (Homo sapiens), P00533 [T790M]; settings: at 1 µM
[12] = test system: Epidermal growth factor receptor (Homo sapiens), P00533 [L858R,T790M]; settings: at 0.1 µM
Epidermal growth factor receptor (Homo sapiens), P00533 [L858R,T790M], sequence (P00533 whole entry T790M/L858R, looked up): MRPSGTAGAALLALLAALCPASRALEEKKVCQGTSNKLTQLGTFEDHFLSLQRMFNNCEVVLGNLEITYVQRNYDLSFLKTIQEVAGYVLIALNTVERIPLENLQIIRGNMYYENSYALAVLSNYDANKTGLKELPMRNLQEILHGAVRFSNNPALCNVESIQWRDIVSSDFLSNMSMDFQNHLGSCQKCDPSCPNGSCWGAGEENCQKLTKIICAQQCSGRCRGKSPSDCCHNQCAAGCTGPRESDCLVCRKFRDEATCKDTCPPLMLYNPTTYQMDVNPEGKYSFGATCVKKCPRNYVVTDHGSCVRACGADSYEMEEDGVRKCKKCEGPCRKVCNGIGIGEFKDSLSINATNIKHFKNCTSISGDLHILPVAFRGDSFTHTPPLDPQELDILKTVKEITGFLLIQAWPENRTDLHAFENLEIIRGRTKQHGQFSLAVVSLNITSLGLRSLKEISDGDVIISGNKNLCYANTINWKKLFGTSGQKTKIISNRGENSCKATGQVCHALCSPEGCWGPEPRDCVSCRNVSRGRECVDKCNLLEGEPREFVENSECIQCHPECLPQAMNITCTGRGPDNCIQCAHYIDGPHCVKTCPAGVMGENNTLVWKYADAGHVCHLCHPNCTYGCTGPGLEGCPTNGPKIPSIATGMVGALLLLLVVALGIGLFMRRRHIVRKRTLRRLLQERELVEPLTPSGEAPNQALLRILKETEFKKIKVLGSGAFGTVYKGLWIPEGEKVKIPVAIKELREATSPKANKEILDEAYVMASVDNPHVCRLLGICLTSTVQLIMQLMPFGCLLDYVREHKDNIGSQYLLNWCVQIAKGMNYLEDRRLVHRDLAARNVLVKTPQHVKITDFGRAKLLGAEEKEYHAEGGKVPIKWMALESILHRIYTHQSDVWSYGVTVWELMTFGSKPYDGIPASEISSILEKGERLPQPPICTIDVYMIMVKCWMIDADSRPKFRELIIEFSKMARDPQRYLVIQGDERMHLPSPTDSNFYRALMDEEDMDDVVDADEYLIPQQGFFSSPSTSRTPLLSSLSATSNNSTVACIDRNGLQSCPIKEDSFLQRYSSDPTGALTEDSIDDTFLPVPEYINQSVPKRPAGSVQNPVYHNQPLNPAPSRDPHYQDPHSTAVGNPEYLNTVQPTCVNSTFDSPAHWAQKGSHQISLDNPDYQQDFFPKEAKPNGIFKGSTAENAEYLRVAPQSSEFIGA

[13] = test system: Epidermal growth factor receptor (Homo sapiens), P00533 [L858R,T790M]; settings: at 1 µM
[14] = target: Ephrin type-A receptor 2 (Homo sapiens) (UniProt P29317); settings: at 0.1 µM
[15] = target: Ephrin type-A receptor 2 (Homo sapiens) (UniProt P29317); settings: at 1 µM
[16] = target: T2, Ephrin type-A receptor 3 (Homo sapiens) (UniProt P29320); settings: at 0.1 µM
T2 sequence (whole entry): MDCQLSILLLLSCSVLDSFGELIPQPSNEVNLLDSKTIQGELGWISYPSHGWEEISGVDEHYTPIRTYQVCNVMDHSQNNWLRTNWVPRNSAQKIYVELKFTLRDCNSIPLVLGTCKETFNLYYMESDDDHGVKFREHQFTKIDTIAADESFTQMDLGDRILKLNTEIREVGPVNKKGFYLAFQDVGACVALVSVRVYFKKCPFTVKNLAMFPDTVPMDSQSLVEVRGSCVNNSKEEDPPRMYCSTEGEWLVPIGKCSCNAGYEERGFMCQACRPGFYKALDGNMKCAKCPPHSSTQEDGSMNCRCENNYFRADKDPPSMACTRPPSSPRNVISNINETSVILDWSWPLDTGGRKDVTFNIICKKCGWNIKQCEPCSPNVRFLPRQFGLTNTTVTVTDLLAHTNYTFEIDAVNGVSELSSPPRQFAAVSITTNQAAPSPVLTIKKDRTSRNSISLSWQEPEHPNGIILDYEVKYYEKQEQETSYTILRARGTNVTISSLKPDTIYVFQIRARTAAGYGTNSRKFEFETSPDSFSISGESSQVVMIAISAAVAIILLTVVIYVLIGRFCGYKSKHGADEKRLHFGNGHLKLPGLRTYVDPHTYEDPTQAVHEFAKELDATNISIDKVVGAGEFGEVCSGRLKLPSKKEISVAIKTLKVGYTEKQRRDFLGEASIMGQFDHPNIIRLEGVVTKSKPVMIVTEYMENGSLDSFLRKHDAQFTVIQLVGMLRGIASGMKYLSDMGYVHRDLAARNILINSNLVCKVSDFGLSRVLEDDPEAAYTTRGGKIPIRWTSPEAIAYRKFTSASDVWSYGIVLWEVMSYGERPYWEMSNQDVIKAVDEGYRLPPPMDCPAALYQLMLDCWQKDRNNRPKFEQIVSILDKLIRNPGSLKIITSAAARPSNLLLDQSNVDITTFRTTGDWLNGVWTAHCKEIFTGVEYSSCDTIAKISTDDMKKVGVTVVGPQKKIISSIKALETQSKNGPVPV

[17] = target: T2, Ephrin type-A receptor 3 (Homo sapiens); settings: at 1 µM
[18] = target: Ephrin type-A receptor 4 (Homo sapiens) (UniProt P54764); settings: at 0.1 µM
Ephrin type-A receptor 4 (Homo sapiens), sequence (P54764 whole entry): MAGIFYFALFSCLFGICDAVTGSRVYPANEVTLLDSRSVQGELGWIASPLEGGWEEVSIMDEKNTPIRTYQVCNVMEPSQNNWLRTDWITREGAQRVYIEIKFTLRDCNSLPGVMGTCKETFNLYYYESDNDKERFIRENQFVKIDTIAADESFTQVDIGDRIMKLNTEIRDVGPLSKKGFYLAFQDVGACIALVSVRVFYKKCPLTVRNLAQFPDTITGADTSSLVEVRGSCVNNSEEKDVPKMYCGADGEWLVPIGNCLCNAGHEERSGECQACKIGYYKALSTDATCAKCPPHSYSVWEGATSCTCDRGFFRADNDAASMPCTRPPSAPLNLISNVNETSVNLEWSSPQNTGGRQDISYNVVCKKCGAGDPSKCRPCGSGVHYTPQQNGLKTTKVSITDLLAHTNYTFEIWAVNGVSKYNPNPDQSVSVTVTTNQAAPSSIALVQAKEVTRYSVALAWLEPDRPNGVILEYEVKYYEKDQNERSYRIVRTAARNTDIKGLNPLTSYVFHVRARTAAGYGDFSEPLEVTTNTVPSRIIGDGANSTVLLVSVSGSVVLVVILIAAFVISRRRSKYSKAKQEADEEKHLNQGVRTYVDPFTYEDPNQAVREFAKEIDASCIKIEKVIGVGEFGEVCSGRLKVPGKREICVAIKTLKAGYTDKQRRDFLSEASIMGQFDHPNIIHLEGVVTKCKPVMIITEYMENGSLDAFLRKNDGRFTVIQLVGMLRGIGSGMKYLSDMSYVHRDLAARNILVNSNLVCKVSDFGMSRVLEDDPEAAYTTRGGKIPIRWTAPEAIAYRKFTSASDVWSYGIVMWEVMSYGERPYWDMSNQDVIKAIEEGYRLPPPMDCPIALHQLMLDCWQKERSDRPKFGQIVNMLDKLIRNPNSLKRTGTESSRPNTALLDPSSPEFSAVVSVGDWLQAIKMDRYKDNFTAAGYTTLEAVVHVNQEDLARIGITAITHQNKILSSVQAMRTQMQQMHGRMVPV

[19] = target: Ephrin type-A receptor 4 (Homo sapiens) (UniProt P54764); settings: at 1 µM
[20] = target: T3, Ephrin type-B receptor 2 (Homo sapiens) (UniProt P29323); settings: at 0.1 µM;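 also: reported as mean inhibition of EPHB2, from the GSK PKIS dataset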
T3 sequence (whole entry): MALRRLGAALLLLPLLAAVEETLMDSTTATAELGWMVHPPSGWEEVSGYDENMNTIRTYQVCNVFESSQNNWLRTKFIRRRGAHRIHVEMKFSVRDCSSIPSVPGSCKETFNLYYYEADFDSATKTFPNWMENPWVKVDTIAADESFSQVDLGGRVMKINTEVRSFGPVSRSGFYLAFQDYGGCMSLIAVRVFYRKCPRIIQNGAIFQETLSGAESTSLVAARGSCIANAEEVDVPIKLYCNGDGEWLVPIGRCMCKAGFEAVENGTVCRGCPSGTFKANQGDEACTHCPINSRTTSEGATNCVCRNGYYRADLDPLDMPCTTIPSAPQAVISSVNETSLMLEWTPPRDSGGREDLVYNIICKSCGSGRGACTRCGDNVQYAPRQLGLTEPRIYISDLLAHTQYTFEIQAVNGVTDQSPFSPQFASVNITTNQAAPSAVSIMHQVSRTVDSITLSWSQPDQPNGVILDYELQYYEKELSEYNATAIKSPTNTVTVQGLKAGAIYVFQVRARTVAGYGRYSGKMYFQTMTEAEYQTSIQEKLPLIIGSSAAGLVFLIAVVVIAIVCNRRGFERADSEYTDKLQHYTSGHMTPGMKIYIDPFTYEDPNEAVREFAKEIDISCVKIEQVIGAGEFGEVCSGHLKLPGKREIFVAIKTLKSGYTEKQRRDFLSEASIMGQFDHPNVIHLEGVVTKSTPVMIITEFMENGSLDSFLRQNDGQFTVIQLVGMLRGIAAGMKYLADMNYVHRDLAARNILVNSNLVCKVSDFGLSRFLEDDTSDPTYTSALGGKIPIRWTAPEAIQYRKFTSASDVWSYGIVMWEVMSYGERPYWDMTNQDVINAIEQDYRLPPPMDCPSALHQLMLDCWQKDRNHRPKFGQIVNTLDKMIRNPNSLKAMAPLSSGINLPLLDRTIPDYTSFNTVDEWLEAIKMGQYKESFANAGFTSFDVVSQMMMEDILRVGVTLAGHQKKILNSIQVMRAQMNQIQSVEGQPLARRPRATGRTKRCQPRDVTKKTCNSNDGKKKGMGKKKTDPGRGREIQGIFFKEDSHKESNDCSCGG

Tyrosine-protein kinase CSK (Homo sapiens), sequence (P41240 2-450 limits assumed): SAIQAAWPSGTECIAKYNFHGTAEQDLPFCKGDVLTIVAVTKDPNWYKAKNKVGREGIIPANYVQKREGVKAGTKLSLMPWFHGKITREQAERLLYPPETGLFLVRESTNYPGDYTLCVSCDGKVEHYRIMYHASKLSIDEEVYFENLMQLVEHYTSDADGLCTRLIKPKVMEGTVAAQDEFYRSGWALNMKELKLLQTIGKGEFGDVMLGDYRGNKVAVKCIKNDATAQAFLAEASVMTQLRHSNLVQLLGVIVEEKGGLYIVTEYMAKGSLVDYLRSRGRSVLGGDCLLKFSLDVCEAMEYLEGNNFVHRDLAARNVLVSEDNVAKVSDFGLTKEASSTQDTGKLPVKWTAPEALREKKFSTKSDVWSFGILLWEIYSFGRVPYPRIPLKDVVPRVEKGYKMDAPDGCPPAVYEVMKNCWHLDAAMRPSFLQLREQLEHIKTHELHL

Structure (SMILES) | inhibition [1] | inhibition [2] | inhibition [3] | inhibition [4] | inhibition [5] | inhibition [6] | inhibition [7] | inhibition [8] | inhibition [9] | inhibition [10] | inhibition [11] | inhibition [12] | inhibition [13] | inhibition [14] | inhibition [15] | inhibition [16] | inhibition [17] | inhibition [18] | inhibition [19] | inhibition [20]
N#Cc1ccc(Oc2nccc(-c3c(-c4ccc(F)cc4)ncn3C3CCNCC3)n2)cc1 | 0.87% | 6.23% | 6.42% | -1.1% | 2.76% | -0.31% | 7.36% | 3.45% | 3.57% | 1.89% | 3.42% | -0.53% | 0.7% | 0.81% | 0.1% | 2.13% | 3.63% | 7.21% | 9.65% | 11%
COc1cccc(-n2cnc3c(N/N=C/c4ccncc4)ncnc32)c1 | 7.17% | -0.19% | 1.99% | 2.02% | 8.31% | 5.72% | 30.8% | 1.61% | 10.6% | -0.92% | 5.78% | -1.35% | 6.65% | -0.82% | 0.55% | -3.39% | -0.79% | 3.18% | 25.6% | 2.42%
FC(F)(F)c1cccc(Nc2nccc(-c3cnn4nc(-c5ccccc5)ccc34)n2)c1 | 1.44% | 0.05% | 2.08% | -0.78% | 0.92% | -0.7% | -0.57% | 1.2% | 0.07% | 1.28% | -0.22% | 0.52% | -0.49% | 2% | 0.59% | 2.67% | 3.91% | 5.08% | -4.97% | 4.58%
CS(=O)(=O)CCNCc1ccc(-c2ccc3ncnc(Nc4ccc(OCc5ccccc5)c(Br)c4)c3c2)o1 | 4.59% | 1.43% | 1.04% | 69.5% | 81.6% | 49.3% | 91.2% | 48.1% | 83.7% | 4.96% | 15.8% | 1.22% | -0.73% | -1.09% | -2.25% | 1.29% | 1.45% | 7% | 10.9% | 7.88%
Cc1ccc(NC(=O)c2ccoc2)cc1-c1ccc(C(=O)NCC2CC2)cc1 | 0.18% | 1.48% | 2.43% | 3.14% | 6.36% | 3.23% | 1% | 0.74% | 0.37% | 1.63% | 0.9% | 2.36% | 1.46% | 0.92% | -0.44% | 1.99% | 2.02% | 5.05% | 6.13% | 2.46%
C#Cc1cccc(Nc2ncnc3ccc(OCCCCNCCS(C)(=O)=O)cc23)c1 | 8.24% | 4.72% | 9.88% | 75.9% | 85.4% | 96.8% | 97.7% | 91.7% | 97.6% | 3.8% | 14.6% | 3.12% | 22.8% | -2.77% | -2.32% | 1.3% | 5.15% | 12.3% | 15.3% | 10.3%
O=C(Nc1n[nH]c2nc(-c3ccco3)ccc12)C1CC1 | 4.82% | 5.94% | 7.53% | 2.44% | 4.53% | -0.69% | 4.35% | 1.04% | 1.77% | 0.31% | -1.02% | 0.52% | -1.34% | -1.58% | 2.15% | 1.58% | 2.28% | 6.1% | 7.98% | 6.87%
